According to the supplement of paper PMC10849652:
Targets with a hit are over-represented here; the source holds about 7,900 in all. About 0.6% of all pairs of compound and target were hits. Unmarked numbers belong to inactive results.

How the values were obtained:
Test in all cases: log2 fold change, soluble protein after heating vs DMSO (PISA); higher = thermal stabilisation; K562 cells, 10 uM, 30 min; active = over 0.2 and 3.5 SD of the protein, either way, in both replicates (recomputed)
[1] = compound: Cc1ccc(NC(=O)c2ccc(CN3CC[C@H](N(C)C)C3)c(C(F)(F)F)c2)cc1Nc1nccc(-c2cncnc2)n1 [bafetinib]
In short: (§1)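 Soluble protein was quantified by TMTpro 16plex LC-MS/MS after channel sums were equalised. It was obtained as the supernatant after 21,000xg for 90 min from pooled aliquots of K562 cells (2×10^6 cells/mL, 10 μM compound, 30 min) heated for 3 min across 48°C-58°C and extracted in PBS with 0.5% NP-40 at 4°C. Thermal stability values are relative to control samples and come from duplicates. They are given as log2 fold changes.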

[2] = compound: Cc1cccc(CC(=O)N2CCc3c2ccc(-c2cn(C)c4ncnc(N)c24)c3F)n1
In short: as §1

[3] = compound: Cc1cn(-c2cc(NC(=O)c3ccc(C)c(Nc4nccc(-c5cccnc5)n4)c3)cc(C(F)(F)F)c2)cn1 [nilotinib]
In short: as §1

[4] = compound: Cc1nc(Nc2n[nH]c3c2CN(C(=O)N[C@H](CN(C)C)c2ccccc2)C3(C)C)c2sccc2n1
In short: as §1

[5] = compound: Cc1ncc(-c2ccnc(Nc3ccc(S(C)(=O)=O)cc3)n2)n1C(C)C
In short: as §1

[6] = compound: Cn1cc(-c2ccc3c(c2)CCN3C(=O)Cc2cccc(C(F)(F)F)c2)c2c(N)ncnc21
In short: as §1

[7] = compound: Cn1cc(-c2ccc3nnc(C(F)(F)c4ccc5ncccc5c4)n3n2)cn1
In short: as §1

[8] = compound: Cn1cncc1[C@@](N)(c1ccc(Cl)cc1)c1ccc2c(c1)c(-c1cccc(Cl)c1)cc(=O)n2C [tipifarnib]
In short: as §1

[9] = compound: FC(F)(F)c1ccc(/C=C/c2nc(COc3ccc(CCCCn4ccnn4)cc3)co2)cc1 [mubritinib]
In short: as §1

[10] = compound: NC1(c2ccc(-c3nc4ccn5c(=O)[nH]nc5c4cc3-c3ccccc3)cc2)CCC1
In short: as §1

[11] = compound: O=C(CCCCCCC(=O)Nc1ccccc1)NO [vorinostat]
In short: as §1

[12] = compound: O=C(O)c1ccc2c(c1)nc(Nc1cccc(Cl)c1)c1ccncc12 [silmitasertib]
In short: as §1

[13] = compound: O=C1NC(=O)C(c2cnc3ccccn23)=C1c1cn2c3c(cc(F)cc13)CN(C(=O)N1CCCCC1)CC2
In short: as §1

[14] = compound: Cc1nc(Nc2ncc(C(=O)Nc3c(C)cccc3Cl)s2)cc(N2CCN(CCO)CC2)n1 [dasatinib]
In short: as §1

[15] = compound: NC(=O)c1cnc(N[C@@H]2CCCC[C@@H]2N)nc1Nc1cccc(-n2nccn2)c1
In short: as §1

[16] = compound: NCC(=O)Nc1ccc(-n2nc(C(F)(F)F)cc2-c2ccc3c(ccc4ccccc43)c2)cc1
In short: as §1

[17] = compound: O=C(CCCCCCNC(=O)c1cnc(N(c2ccccc2)c2ccccc2Cl)nc1)NO [citarinostat]
In short: as §1

[18] = compound: c1cc(OCCN2CCCCC2)cc(-c2n[nH]c3ccc(-c4nnc[nH]4)cc23)c1
In short: as §1

[19] = compound: NC(=O)Nc1cc(-c2cccc(F)c2)sc1C(=O)N[C@H]1CCCNC1
In short: as §1

[20] = compound: Nc1ccccc1NC(=O)c1ccc(CNC(=O)OCc2cccnc2)cc1 [entinostat]
In short: as §1

Sequence of UniProt Q9H019 (Q9H019 whole entry, looked up): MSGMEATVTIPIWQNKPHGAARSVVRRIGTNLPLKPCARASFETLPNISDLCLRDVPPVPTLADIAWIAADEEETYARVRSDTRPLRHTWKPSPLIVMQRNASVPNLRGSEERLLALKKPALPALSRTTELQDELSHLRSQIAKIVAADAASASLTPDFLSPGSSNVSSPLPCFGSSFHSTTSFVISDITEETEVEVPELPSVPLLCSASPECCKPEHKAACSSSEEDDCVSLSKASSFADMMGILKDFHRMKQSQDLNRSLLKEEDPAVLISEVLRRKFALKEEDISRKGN
Sequence of UniProt Q8IXH7 (Q8IXH7 whole entry, looked up): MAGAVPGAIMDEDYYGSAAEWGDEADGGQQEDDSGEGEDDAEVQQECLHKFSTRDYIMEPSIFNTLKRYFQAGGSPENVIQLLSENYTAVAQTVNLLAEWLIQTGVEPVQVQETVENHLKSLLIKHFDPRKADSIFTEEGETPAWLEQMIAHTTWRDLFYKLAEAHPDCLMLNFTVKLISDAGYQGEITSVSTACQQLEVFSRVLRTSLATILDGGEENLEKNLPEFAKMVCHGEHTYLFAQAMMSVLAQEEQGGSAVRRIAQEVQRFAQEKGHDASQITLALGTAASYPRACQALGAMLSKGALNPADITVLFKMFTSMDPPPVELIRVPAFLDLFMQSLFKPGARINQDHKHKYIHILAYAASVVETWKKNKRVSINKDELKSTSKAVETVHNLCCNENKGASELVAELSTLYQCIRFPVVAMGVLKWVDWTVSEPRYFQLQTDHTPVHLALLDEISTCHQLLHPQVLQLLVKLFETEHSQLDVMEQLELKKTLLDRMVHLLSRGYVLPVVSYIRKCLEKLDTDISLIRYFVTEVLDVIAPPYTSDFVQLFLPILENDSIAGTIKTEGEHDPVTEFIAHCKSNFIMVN
Sequence of UniProt Q6N063 (Q6N063 whole entry, looked up): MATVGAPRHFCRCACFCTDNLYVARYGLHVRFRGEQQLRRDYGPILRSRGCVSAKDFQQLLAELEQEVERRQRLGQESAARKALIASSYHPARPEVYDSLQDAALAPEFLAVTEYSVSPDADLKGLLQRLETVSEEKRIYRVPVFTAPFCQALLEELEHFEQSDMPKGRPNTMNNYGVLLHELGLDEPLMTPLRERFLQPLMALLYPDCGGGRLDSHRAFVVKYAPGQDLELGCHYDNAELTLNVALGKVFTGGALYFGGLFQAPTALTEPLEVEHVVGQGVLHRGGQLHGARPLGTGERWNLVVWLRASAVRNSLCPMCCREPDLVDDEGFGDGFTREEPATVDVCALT
Sequence of NA, A0A494C071 (A0A494C071 whole entry, looked up): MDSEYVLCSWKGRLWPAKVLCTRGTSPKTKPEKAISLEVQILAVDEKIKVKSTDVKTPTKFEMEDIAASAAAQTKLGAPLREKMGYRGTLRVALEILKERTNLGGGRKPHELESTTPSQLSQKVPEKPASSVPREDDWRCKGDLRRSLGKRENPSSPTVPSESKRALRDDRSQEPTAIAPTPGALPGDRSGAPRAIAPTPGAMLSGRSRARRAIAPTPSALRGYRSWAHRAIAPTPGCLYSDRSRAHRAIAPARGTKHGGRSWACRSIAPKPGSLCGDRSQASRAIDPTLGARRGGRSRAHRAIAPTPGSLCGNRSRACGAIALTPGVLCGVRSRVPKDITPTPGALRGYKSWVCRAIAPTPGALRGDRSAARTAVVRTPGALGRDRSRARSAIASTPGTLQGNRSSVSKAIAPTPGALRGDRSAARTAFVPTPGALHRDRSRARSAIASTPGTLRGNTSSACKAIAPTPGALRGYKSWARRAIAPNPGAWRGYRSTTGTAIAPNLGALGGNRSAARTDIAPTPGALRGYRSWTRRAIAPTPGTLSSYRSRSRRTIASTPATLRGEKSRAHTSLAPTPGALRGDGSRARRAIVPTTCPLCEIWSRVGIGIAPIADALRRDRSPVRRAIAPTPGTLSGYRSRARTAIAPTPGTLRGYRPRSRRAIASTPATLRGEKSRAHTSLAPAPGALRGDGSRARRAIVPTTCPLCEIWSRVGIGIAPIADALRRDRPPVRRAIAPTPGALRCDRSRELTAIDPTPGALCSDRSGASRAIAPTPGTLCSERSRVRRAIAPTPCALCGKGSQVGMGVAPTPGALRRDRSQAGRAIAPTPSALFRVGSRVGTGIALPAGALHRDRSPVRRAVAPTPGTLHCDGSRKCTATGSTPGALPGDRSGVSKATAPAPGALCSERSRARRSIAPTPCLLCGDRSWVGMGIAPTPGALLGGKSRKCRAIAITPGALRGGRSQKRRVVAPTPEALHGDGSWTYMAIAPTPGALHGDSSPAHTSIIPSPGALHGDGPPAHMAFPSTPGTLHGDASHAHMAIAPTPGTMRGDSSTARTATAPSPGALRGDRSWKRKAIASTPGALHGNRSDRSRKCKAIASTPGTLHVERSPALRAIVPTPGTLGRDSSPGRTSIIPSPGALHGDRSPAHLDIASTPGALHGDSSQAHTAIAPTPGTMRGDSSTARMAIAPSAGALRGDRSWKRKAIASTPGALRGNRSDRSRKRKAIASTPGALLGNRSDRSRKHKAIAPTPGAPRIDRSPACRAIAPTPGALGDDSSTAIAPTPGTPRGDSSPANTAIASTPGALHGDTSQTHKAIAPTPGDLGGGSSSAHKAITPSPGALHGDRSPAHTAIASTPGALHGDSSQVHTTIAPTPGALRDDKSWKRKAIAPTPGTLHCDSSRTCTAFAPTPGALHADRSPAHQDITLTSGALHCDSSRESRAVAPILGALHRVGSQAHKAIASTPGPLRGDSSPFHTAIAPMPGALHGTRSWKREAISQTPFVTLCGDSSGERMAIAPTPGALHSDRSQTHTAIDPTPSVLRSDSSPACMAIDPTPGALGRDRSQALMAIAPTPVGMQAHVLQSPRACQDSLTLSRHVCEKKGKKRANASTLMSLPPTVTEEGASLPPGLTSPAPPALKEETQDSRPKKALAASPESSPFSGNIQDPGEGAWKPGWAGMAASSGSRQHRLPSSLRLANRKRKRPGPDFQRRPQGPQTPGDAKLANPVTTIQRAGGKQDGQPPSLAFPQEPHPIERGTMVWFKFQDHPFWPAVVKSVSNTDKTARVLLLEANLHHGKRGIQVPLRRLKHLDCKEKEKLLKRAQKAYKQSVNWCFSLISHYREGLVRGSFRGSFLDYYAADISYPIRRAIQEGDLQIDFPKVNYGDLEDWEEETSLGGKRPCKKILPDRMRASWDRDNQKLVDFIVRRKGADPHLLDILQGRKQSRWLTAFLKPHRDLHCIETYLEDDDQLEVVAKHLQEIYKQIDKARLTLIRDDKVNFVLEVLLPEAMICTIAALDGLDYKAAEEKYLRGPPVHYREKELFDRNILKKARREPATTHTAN
Sequence of UniProt O75438 (O75438 whole entry, looked up): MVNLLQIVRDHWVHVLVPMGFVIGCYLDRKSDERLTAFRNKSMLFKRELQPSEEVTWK
Sequence of UniProt Q9Y605 (Q9Y605 whole entry, looked up): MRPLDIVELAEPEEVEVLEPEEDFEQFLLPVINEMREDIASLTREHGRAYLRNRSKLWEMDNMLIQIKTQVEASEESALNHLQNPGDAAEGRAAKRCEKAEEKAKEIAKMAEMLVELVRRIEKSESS
Sequence of UniProt Q86VX9 (Q86VX9 whole entry, looked up): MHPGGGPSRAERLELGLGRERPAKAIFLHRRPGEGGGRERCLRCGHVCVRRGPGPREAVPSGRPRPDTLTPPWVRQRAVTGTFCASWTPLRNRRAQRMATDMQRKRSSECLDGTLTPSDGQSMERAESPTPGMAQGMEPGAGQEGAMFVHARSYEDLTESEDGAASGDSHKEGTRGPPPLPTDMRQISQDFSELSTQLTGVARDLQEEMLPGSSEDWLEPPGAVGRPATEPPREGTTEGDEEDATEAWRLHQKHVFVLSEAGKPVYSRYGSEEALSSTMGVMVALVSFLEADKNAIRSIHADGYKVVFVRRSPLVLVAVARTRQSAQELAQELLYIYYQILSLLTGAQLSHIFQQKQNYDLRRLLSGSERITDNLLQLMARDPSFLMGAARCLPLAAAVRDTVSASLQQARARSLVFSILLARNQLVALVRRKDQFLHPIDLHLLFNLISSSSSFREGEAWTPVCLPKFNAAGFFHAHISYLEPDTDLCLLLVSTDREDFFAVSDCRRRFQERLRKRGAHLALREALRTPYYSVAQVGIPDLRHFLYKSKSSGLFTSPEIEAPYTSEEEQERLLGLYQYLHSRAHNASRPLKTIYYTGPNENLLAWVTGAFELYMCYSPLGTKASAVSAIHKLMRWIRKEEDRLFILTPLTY
Sequence of UniProt Q9UK23 (Q9UK23 whole entry, looked up): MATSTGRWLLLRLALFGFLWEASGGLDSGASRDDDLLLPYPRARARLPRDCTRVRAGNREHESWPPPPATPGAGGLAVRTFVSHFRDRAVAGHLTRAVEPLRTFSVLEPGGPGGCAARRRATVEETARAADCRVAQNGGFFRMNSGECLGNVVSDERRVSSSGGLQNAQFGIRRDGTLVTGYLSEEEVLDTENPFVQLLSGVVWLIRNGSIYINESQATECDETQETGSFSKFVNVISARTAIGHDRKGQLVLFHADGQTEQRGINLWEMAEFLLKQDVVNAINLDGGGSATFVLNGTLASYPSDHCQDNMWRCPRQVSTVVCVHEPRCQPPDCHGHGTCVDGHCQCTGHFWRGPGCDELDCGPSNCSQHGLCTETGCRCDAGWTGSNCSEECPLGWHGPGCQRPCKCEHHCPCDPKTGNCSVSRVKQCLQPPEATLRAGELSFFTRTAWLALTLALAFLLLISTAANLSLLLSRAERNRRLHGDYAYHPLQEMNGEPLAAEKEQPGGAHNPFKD
Sequence of UniProt Q70IA6 (Q70IA6 whole entry, looked up): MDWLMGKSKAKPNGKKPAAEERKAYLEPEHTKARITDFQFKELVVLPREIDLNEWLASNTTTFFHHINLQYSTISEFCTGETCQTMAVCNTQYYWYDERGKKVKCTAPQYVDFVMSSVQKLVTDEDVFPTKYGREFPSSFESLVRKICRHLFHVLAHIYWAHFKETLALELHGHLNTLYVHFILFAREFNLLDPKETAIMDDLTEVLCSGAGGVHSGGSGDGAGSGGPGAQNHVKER

| Target | log2 fold change [1] | log2 fold change [2] | log2 fold change [3] | log2 fold change [4] | log2 fold change [5] | log2 fold change [6] | log2 fold change [7] | log2 fold change [8] | log2 fold change [9] | log2 fold change [10] | log2 fold change [11] | log2 fold change [12] | log2 fold change [13] | log2 fold change [14] | log2 fold change [15] | log2 fold change [16] | log2 fold change [17] | log2 fold change [18] | log2 fold change [19] | log2 fold change [20] |
| --- | --- | --- | --- | --- | --- | --- | --- | --- | --- | --- | --- | --- | --- | --- | --- | --- | --- | --- | --- | --- |
| MOB2 isoform 3 (UniProt Q70IA6) | 0.005 | -0.039 | -0.133 | -1.47 (active) | 0.03 | -0.069 | 0.056 | 0.013 | -0.108 | -0.251 | 0.044 | 0.062 | -0.368 |  |  |  |  |  |  |  |
| NA, A0A494C071 | -1.12 (active) | -0.057 | 0.074 | 0.329 | -0.439 | 0.001 |  |  | 0.094 | -0.407 | 0 | 0.212 | -0.022 | 0.029 | -0.484 | -0.153 | 0.023 | -0.086 |  |  |
| MTFR1L (UniProt Q9H019) | -0.1 | 0.305 | 0.014 | -0.32 | -0.038 | 0.07 | 0.001 | -0.062 |  |  | 0.356 |  | -0.014 | -0.167 | -0.079 | -0.005 |  |  | -0.069 | 0.069 |
| MRFAP1 (UniProt Q9Y605) | -0.045 | -0.08 | -0.174 | -0.064 | 0.051 | -0.024 | 0.011 | -0.261 | -0.075 | 0.021 | 0.15 | -0.019 |  | -0.054 | 0.01 | -0.082 | 0.133 | -0.028 | 0.134 | 0.014 |
| NKAP (UniProt Q8N5F7) | -0.016 | -0.081 | 0.059 | -0.792 (active) | 0.015 | -0.033 | -0.253 | -0.138 | -0.169 | 0.027 | 0.019 | -0.132 | 0.111 | 0.086 | -0.043 | -0.028 | 0.099 | -0.144 |  |  |
| OVCA2 (UniProt Q8WZ82) | 0.171 | 0.039 | 0.026 | -0.326 | -0.163 |  | -0.003 | -0.059 | -0.231 | 0.03 | 0.08 | 0.206 |  |  | -0.067 |  | -0.085 | 0.08 |  |  |
| MYH16 (UniProt Q9H6N6) | 0.482 | 0.303 | 0.061 | 0.062 | 0.088 | 0.068 |  | -0.248 | -0.025 | -0.057 | 0.291 | -0.044 |  |  | 0.051 | 0.051 |  |  | 0.467 | 0.289 |
| OGFOD2 (UniProt Q6N063) | 0.009 | 0.171 | 0.004 | -0.007 | -0.023 | -0.011 | 0.132 |  | 0.092 | -0.151 | -0.313 | 0.097 | -0.073 | -0.04 | 0.005 | -0.012 | 0.036 | -0.012 |  |  |
| NDUFB1 (UniProt O75438) | -0.116 | 0.028 | 0.095 | 0.009 | -0.028 | 0.004 |  | 0.038 | 0.022 | -0.007 | 0.108 | -0.014 | -0.124 |  | -0.114 | -0.134 | -0.026 | 0.012 | 0.053 | 0.055 |
| OPHN1 (UniProt O60890) | -0.035 | -0.134 | -0.088 | 0.051 | 0.093 | 0.028 | 0.099 |  | 0.035 | -0.056 | 0.128 | 0.031 | -0.046 | -0.04 | -0.134 |  | 0.021 | 0.094 | 0.073 | -0.084 |
| NAGPA (UniProt Q9UK23) | -0.076 | -0.142 | -0.082 | 0 | 0.014 | 0.023 |  | 0.245 | -0.091 | 0.03 | -0.122 | -0.237 | 0.043 | 0.053 | -0.045 |  | 0.074 | -0.023 | 0.051 | 0.04 |
| MON1A (UniProt Q86VX9) | -0.011 | -0.112 | -0.163 | -0.056 | 0.138 |  | -0.009 | 0.082 | -0.012 | 0.001 | 0.017 | -0.157 | -0.013 | 0.017 |  |  | 0.161 | -0.275 | 0.016 | -0.005 |
| NELFCD (UniProt Q8IXH7) | 0.116 | -0.111 | -0.233 | -0.003 | 0.064 | 0.061 |  | 0.035 |  |  | 0.234 |  | -0.12 | -0.158 | -0.005 | -0.321 |  |  |  |  |
| NUMBL (UniProt Q9Y6R0) | -0.002 | 0.113 | -0.001 | -0.136 | 0.027 | 0.041 | 0.097 | 0.068 | 0.28 | -0.154 | 0.078 | -0.037 | 0.016 | -0.029 | 0.016 | 0.002 |  |  | -0.101 | 0.01 |
| NECTIN2 isoform 2 (UniProt Q92692) | -0.64 | 0.145 | 0.129 | -0.016 | 0.006 |  | -0.129 |  | -0.049 | -0.194 | 0.087 | -0.039 | -0.495 | 0.001 | 0.171 | 0.031 | 0.108 | 0.09 | 0.072 | -0.032 |
| NPM3 (UniProt O75607) | 0.017 | -0.027 | -0.045 | 0.062 | -0.121 | 0.043 | -0.028 | 0.071 | -0.035 | 0.216 | -0.023 | 0.137 |  | 0.101 | 0.02 | 0.017 | -0.059 | -0.101 | 0.029 | -0.019 |
| MYO19 (UniProt Q96H55) | 0.007 | -0.068 | -0.022 | -0.045 | 0.038 | -0.099 | -0.069 | 0.048 |  |  | 0.029 |  | 0.232 | -0.111 | -0.112 | 0.051 |  |  |  |  |
| MYLK (UniProt Q15746) | 0.827 (active) | -0.063 | 0.856 (active) | 0.147 | 0.136 | -0.107 | -0.128 | 0.047 | 0 | -0.064 | -0.059 | 0.175 |  | 0.65 (active) |  | -0.21 | -0.089 | 0.204 | -0.063 | -0.081 |
| NDFIP1 (UniProt Q9BT67) | -0.137 | -0.08 | -0.214 | 0.354 | 0.225 | -0.038 | -0.072 |  | -0.024 | -0.029 | -0.051 | 0.27 | 0.352 | 0.039 | -0.16 | -0.249 | 0.025 | 0.007 | 0.104 | -0.291 |
